We go through five compounds from PubChem BioAssay.

Activity calls are given as the source filed them. Unless noted, how the calls were made is not given here.

The nature of experiment [1]: anti-His antibody binders, primary screen, artefact control for SMM control protein annotation, biochemical, small-molecule microarray, 635 nm fluorescence (AID 1128).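 Further: score merges feature fluorescence with signal-to-noise for each printed compound spot.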 The following applies: anti-His Alexa647 antibody binding, higher = more signal.
In experiment [2] the test system is Human papillomavirus type 1a E7 protein (residues 1-88). Description: HPV1a E7 small-molecule binders, primary screen, biochemical, small-molecule microarray, residues 1-88, 635 nm (AID 1129). Particulars: small-molecule microarray binding, fluorescence 635 nm; higher = more signal.
For experiment [3], the target named is Focal adhesion kinase 1 (Homo sapiens) (UniProt Q05397). In words: small-molecule microarray binders of FAK, primary screen, biochemical, 635/667 nm fluorescence, BSA, DTT (AID 1130).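 Further: composite of spot emission at 667 nm and signal to noise over triplicate slides.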 The following applies: PTK2 binding, 635 nm fluorescence, higher = more signal.
Chain of Focal adhesion kinase 1 (Homo sapiens) (Q05397 whole entry, looked up): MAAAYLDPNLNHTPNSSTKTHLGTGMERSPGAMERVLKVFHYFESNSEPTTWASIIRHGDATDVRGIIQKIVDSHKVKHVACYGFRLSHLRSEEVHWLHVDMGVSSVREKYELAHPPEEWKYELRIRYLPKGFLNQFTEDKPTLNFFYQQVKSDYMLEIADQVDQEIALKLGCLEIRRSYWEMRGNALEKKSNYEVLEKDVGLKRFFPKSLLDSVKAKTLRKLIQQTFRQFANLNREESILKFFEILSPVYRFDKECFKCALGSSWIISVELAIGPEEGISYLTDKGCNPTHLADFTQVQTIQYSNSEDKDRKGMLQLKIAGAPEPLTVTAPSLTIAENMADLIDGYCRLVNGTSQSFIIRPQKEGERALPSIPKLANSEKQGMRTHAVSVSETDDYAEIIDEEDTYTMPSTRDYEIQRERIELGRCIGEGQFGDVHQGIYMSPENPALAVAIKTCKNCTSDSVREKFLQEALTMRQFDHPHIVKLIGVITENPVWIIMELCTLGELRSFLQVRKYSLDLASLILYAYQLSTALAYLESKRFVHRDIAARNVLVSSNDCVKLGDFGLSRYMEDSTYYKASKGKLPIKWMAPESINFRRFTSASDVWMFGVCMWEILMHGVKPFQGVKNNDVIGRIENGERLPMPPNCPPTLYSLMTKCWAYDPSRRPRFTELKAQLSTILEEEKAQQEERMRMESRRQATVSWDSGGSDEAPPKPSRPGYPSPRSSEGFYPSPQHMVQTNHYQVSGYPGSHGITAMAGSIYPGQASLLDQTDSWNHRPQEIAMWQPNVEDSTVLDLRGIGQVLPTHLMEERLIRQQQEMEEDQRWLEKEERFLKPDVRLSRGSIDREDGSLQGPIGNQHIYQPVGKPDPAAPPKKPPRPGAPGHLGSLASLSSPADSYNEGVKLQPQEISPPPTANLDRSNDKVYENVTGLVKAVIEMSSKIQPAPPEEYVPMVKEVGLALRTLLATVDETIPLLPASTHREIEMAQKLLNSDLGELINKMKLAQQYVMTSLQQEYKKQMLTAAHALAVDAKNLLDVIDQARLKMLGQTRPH
Experiment [4] has as its system Fibrinogen (Alexa647-labelled). In words: fibrinogen binders on compound microarrays, profiling panel, artefact control for SMM control-protein annotation, biochemical, small-molecule microarray, 635/667 nm fluorescence (AID 1131).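 Further: z-score merges 667 nm fluorescence with per-spot signal-to-noise over triplicate slides.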 Particulars: fibrinogen-A647 binding fluorescence, higher = more signal.
Experiment [5] concerns the target Follistatin (Homo sapiens) (UniProt P19883). Description: follistatin binders on small-molecule microarrays, primary screen, biochemical, small-molecule microarray, 635/667 nm fluorescence (AID 1132). Particulars: FST binding, 635 nm fluorescence, higher = more signal.
In experiment [6] the target is Fibroblast growth factor 2 (Homo sapiens) (UniProt P09038). Description: FGF2 binders on small-molecule microarrays, primary screen, biochemical, small-molecule microarray, 635/667 nm fluorescence (AID 1133). The following applies: small-molecule microarray binding, FGF2, fluorescence 635/667; higher = more signal.
Chain of Fibroblast growth factor 2 (Homo sapiens) (P09038 whole entry, looked up): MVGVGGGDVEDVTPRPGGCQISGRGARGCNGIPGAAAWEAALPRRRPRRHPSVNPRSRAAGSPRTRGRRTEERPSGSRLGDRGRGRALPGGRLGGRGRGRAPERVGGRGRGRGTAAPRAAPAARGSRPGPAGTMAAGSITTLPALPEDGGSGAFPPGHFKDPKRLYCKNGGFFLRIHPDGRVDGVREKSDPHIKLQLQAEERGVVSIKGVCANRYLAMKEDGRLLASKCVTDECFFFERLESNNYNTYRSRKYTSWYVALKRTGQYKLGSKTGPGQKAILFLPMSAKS
A short description of experiment [7]: mitochondrial membrane potential change in A549 cells, profiling panel, cell-based, JC-1 fluorescence, basal, 24 h, 100 nL (AID 1138).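 Further: A549 lung adenocarcinoma cells under basal conditions with no added stimulus; test concentration not given here.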 The following applies: higher = more signal.
The test system of the next experiment is Lefty1. Description: Lefty1 binders on small-molecule microarrays, primary screen, biochemical, small-molecule microarray, 635/667 nm fluorescence (AID 1139). Particulars: small-molecule microarray binding, fluorescence 635/667; higher = more signal.
Experiment [8] has as its system wheat germ agglutinin (Triticum aestivum), Alexa647-labelled. In words: wheat germ agglutinin binders on compound microarrays, profiling panel, artefact control for SMM control-protein annotation, biochemical, small-molecule microarray, 635/667 nm fluorescence (AID 1140).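 Further: score merges 667 nm feature emission with signal to noise over triplicate slides.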 Particulars: WGA-A647 binding, 635 nm fluorescence, higher = more signal.
For experiment [9], the target named is Luciferin 4-monooxygenase (Photinus pyralis) (UniProt P08659). Description: firefly luciferase enzyme inhibitors, primary screen, biochemical, luminescence, purified enzyme, 2006 set (AID 1141).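 Further: cell-free assay with purified firefly luciferase at 100 ng per well in PBS; test concentration not given here.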 The following applies: SteadyGlo luminescence, 30 min, higher = more signal, called active from +8 up or from −8 down.
Chain of Luciferin 4-monooxygenase (Photinus pyralis) (P08659 whole entry, looked up): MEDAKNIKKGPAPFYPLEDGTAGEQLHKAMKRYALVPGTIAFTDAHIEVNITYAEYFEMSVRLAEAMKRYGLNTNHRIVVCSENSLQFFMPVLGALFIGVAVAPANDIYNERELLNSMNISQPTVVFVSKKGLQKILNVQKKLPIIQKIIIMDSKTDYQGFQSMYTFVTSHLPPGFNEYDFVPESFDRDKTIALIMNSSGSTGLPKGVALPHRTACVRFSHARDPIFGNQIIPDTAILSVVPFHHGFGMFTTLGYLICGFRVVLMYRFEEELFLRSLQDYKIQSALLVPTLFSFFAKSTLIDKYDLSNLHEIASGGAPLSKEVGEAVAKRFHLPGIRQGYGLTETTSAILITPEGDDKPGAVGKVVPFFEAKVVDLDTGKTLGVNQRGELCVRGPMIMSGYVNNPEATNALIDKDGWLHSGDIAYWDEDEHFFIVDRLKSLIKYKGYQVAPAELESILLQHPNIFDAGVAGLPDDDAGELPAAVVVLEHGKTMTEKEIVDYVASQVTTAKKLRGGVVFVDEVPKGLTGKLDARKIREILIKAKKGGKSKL
Experiment [10] has as its system Wnt5a (protein binding on small-molecule microarray). In words: Wnt5a binders on small-molecule microarray, primary screen, biophysical, 635/667 nm fluorescence (AID 1142).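 Further: fluorescence read at 667 nm with signal to noise per printed feature.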 The following applies: 635 nm fluorescence, higher = more signal.
Experiment [11] in a line: cell viability in Huh7 cells, primary screen, cytotoxicity control for HCV replication inhibitor project, CellTiter-Glo luminescence, basal, 48 h (AID 1143).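 Further: Huh7 hepatoma cells carrying a hepatitis C replication reporter with no stimulus; test concentration not given here.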 The following applies: Huh7 HCV replicon, higher = more signal, called active from +8 up or from −8 down. Background: ATP-based viability assays read luminescence as a measure of living cells.
Experiment [12] can be described thus: P. aeruginosa biofilm formation inhibitors, primary screen, PAO1 strain, BacTiter-Glo luminescence, LB-PBS (AID 1144). The following applies: 12 h, higher = more signal.
Experiment [13] in a line: CREB reporter modulators without forskolin, primary screen, cell-based, PC12, CRE-LacZ reporter, unstimulated (AID 1145). Particulars: no forskolin, luminescence, 4.5 h, higher = more signal, called active from +8 up or from −8 down.
Experiment [14] in a line: CREB reporter modulators under forskolin, primary screen, cell-based, PC12, CRE-LacZ reporter, forskolin-stimulated (AID 1146).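 Further: PC12 cells with 6xCRE LacZ reporter stimulated by forskolin 10 µM; beta-galactosidase reporter signal reflecting CREB driven transcription.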 The following applies: luminescence, 4.5 h, higher = more signal, called active from +8 up or from −8 down.
Experiment [15] concerns the target Streptavidin (Streptomyces avidinii) (UniProt P22629). In words: streptavidin binders on small-molecule microarray, primary screen, artefact control for SMM compound annotation, biophysical, 635/667 nm fluorescence (AID 1147).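 Further: signal reflects streptavidin binding to arrayed compounds as a control protein.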 The following applies: streptavidin binding, higher = more signal.
Experiment [16] can be described thus: small-molecule binders of probe aInhba, primary screen, biochemical, small-molecule microarray, 635/667 nm fluorescence (AID 1148).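 Further: score merges 667nm spot fluorescence with signal-to-noise for antibody binding to printed compounds.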 The following applies: higher = more signal.
Experiment [17] deals with Torsin-1A (Homo sapiens) (UniProt O14656). Description: torsin A binders from cell lysate, primary screen, small-molecule microarray, wild-type, 635/667 nm (AID 1149). The following applies: COS7 hTOR1A-WT lysate, 635 nm fluorescence, higher = more signal.
Chain of Torsin-1A (Homo sapiens) (O14656 whole entry, looked up): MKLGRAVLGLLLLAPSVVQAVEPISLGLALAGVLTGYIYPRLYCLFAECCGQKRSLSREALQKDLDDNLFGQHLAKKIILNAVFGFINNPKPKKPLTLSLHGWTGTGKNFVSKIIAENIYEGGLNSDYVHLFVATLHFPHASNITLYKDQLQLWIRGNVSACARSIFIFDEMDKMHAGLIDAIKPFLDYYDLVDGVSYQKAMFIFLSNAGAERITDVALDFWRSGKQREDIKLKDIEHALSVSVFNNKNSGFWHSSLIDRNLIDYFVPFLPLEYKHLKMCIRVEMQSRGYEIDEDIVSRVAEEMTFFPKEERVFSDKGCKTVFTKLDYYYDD
Experiment [18] shares this target. Description: small-molecule binders of mutant TOR1A in lysate, primary screen, cell lysate, small-molecule microarray, COS7 lysate, 635/667 nm fluorescence (AID 1150).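 Further: score pools 667 nm emission and signal to noise measuring lysate protein binding.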 Particulars: COS7 hTOR1A mutant lysate, 635 nm fluorescence, higher = more signal.
The test system of experiment [19] is Sonic hedgehog protein (Shh). In words: small-molecule binders of Shh protein, primary screen, biochemical, small-molecule microarray, 635/667 nm fluorescence (AID 1151).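 Further: Shh protein binding to compounds spotted on small-molecule microarray slides; score combines spot fluorescence intensity with signal-to-noise across triplicate slides.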 The following applies: small-molecule microarray binding, 635 nm fluorescence; higher = more signal.

Chain of Follistatin (Homo sapiens) (P19883 whole entry, looked up): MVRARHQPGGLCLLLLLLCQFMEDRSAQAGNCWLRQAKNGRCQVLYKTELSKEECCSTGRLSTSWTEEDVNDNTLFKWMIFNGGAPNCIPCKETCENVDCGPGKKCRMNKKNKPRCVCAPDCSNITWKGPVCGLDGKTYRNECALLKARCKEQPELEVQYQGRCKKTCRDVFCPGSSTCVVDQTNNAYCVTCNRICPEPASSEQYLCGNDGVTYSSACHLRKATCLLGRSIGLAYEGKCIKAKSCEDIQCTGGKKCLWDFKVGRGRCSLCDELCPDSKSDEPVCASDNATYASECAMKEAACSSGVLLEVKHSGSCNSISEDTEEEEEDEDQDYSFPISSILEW
Chain of Streptavidin (Streptomyces avidinii) (P22629 whole entry, looked up): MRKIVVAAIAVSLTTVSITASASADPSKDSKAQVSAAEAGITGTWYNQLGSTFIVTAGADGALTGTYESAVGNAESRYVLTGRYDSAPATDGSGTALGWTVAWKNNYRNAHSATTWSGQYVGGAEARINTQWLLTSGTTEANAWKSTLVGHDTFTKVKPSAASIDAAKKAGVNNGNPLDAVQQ

As for `COCCOC(=O)N1C(=O)[C@@]2(c3cc(C#CC4(O)CCCCCC4)ccc31)[C@H](C(=O)NC[C@H](O)c1ccccc1)[C@H]1C(=O)O[C@H](c3ccccc3)[C@H](c3ccccc3)N1[C@@H]2c1ccc(OCCO)cc1`, the composite z-score in [1] came to 0.726; in experiment [2] it was 1.21; in [3], 0.444; in [4], 0.95; in experiment [5] it was 0.822; in experiment [6], 0.94. Moreover, the composite z-score in the experiment on Lefty1 was 0.473; in [8] it was 0.357; in experiment [10], -0.0894; in experiment [15] it was -0.0815; in [16], 0.217; with Torsin-1A (Homo sapiens) [17] it was 0.0969. In addition, the composite z-score with Torsin-1A (Homo sapiens) [18] was found to be 0.124; in experiment [19] it was 1.72. Further, the z-score in [7] was -1.49; in experiment [9], 0.531 (inactive); in experiment [11] it was -3.38 (inactive); in experiment [12], -0.401 (inactive); in experiment [13] it was -0.285 (inactive); in experiment [14], 0.0759 (inactive).

Turning to `C[N+](C)(C)CCCC[C@@H]1NC(=O)[C@H]2C[C@@H](C(=O)NCCCCCCN)[C@@H](c3cccc(OCCO)c3)N2C1=O`, the composite z-score in experiment [1] was 0.711; in experiment [2], 1.21; in [3], 0.209; in experiment [4], 0.704; in [5], 1.4; in [6] it was 1.51. Further, the composite z-score in the experiment on Lefty1 turned out to be 1.67; in experiment [8] it was 1.13; in experiment [10], 0.693; in experiment [15], 1.65; in experiment [16], 0.794; with Torsin-1A (Homo sapiens) [17], 1.33. The composite z-score with Torsin-1A (Homo sapiens) [18] came out at 1.25; in experiment [19], 2.04. Moreover, the z-score in experiment [7] is -0.798; in experiment [9], 0.815 (inactive); in [11], 0.0395 (inactive); in experiment [12], 0.406 (inactive); in [13], -0.809 (inactive); in [14], -0.254 (inactive).

Regarding `O=C1C2C=CC(C(O)c3ccc(Br)cc3)N(Nc3ccccc3)C2C(=O)N1c1ccccc1` (stereo not given), the composite z-score was 0.0876 in [1]; 1.14 in experiment [2]; 0.081 in experiment [3]; 0.572 in [4]; 0.52 in experiment [5]; -0.364 in experiment [6]. For the same compound, the composite z-score with Lefty1 was -0.51; in experiment [8] it was 1.09; in [10], -0.0007; in [15], 1.47; in experiment [16] it was 0.147; with Torsin-1A (Homo sapiens) [17] it was -0.0004. For the same compound, the composite z-score in the experiment with Torsin-1A (Homo sapiens) [18] is -0.0172; in [19], -0.146. Further, the z-score in [7] is 0.0103; in experiment [9], 0.296 (inactive); in [11] it was 0.198 (inactive); in [12], -0.95 (inactive); in [13], 0.24 (inactive); in experiment [14] it was 0.35 (inactive).

For `CCN(CC)c1ccc(N2CC=CC34O[C@@H]5/C=C\CCCOC(=O)C5[C@H]3C(=O)N(CCCCCO)[C@@H]4C2=O)cc1` (stereo not given in full), the composite z-score in [1] is -0.617; in experiment [2] it was -1.39; in experiment [3], -0.722; in [4] it was -2.57; in experiment [5] it was -0.785; in [6], -1.26. Moreover, the composite z-score in the experiment on Lefty1 was -0.758; in [8], -1.19; in experiment [10] it was -0.704; in experiment [15], -1.45; in experiment [16], -0.211; in the experiment with Torsin-1A (Homo sapiens) [17] it was -2.51. For the same compound, the composite z-score was -1.91 with Torsin-1A (Homo sapiens) [18] and -0.155 in experiment [19]. Also, the z-score in experiment [7] is 0.965; in experiment [9], -0.918 (inactive); in experiment [11], -0.119 (inactive); in experiment [12], 2.25 (inactive); in experiment [13], 0.605 (inactive); in experiment [14], 0.417 (inactive).

On to `COc1ccc([Si](C)(C)[C@@H]2[C@@H](CC(=O)N(CCO)Cc3ccccc3)O[C@]3(C(=O)N(C)c4c(Br)cc(C)cc43)[C@H]2C)cc1`, for which the composite z-score is 0.926 in [1]; 0.304 in [2]; 0.19 in experiment [3]; -0.537 in experiment [4]; 1.08 in [5]; 0.957 in experiment [6]. The composite z-score is 1.17 with Lefty1; 0.114 in experiment [8]; 0.312 in experiment [10]; -0.212 in [15]; -0.152 in experiment [16]; 0.268 in the experiment with Torsin-1A (Homo sapiens) [17]. Further, the figures for the composite z-score (with Torsin-1A (Homo sapiens) [18]; in experiment [19]) were -0.0496 and 1.91, respectively. In addition, the z-score is -1.33 in experiment [7]; -0.314 (inactive) in experiment [9]; -5.28 (inactive) in experiment [11]; 0.336 (inactive) in experiment [12]; 18.2 (active) in experiment [13]; 0.429 (inactive) in experiment [14].
